Assay results taken from PubChem BioAssay (EPA / NIEHS).
Inconclusive results are not listed. The source made the active and inactive calls. Rule for the calls, unless noted: active = hit-call score of the fitted dose curve at least 0.9, where 1 is the maximum; inactive = score below 0.9.

What was measured:
[1] = target: Oxysterols receptor LXR-alpha (Homo sapiens) (UniProt Q13133); assay: ATG_LXRa_TRANS: Attagene TRANS-FACTORIAL HepG2 Assay for human Liver X Receptor alpha (LXRa) (AID 2282980; active = hit-call score of the fitted dose curve at least 0.9, where 1 is the maximum); settings: HepG2 Attagene TRANS reporter, LXRa transactivation
Summary of the method: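 Chemical-induced reporter mRNA measured by RT-PCR with fluorescent labelling and capillary electrophoresis after 24 h dosing of transiently transfected HepG2 cells expressing exogenous NR-Gal4 chimeras; increases scored against DMSO baseline.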

[2] = target: Oxysterols receptor LXR-beta (Homo sapiens) (UniProt P55055); assay: ATG_LXRb_TRANS: Attagene TRANS-FACTORIAL HepG2 Assay for human Liver X Receptor beta (LXRb) (AID 2282981; active = hit-call score of the fitted dose curve at least 0.9, where 1 is the maximum); settings: HepG2 Attagene TRANS GAL4-LXRb reporter, mRNA
Summary of the method: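 Readout: fluorescent reporter mRNA fragments resolved by capillary electrophoresis after RT-PCR. System: transiently transfected human HepG2, exogenous LXRb-Gal4 chimera driving GAL4-UAS reporter, 24 h dosing. Activity fitted upward against DMSO baseline.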

[3] = target: Hepatocyte nuclear factor 4-alpha (Homo sapiens) (UniProt P41235); assay: ATG_HNF4a_TRANS: Attagene TRANS-FACTORIAL HepG2 Assay for human Hepatocyte Nuclear Factor 4 alpha (HNF4a) (AID 2282982; active = hit-call score of the fitted dose curve at least 0.9, where 1 is the maximum); settings: HepG2 HNF4a transactivation reporter, mRNA readout
Summary of the method: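 Transient MRTU transfection of HepG2, 24 h dosing. Readout: reporter mRNA via RT-PCR + capillary electrophoresis, fluorescence; activity fit upward relative to DMSO control.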

[4] = ATG_M_06_TRANS: Attagene TRANS-FACTORIAL HepG2 Assay for M06 Transcription Factor (Internal Marker) (AID 2282983; active = hit-call score of the fitted dose curve at least 0.9, where 1 is the maximum); settings: HepG2 Attagene TRANS M06 internal marker reporter
Summary of the method: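 Background-control reporter readout: after 24 h chemical exposure of transiently transfected HepG2 (GAL4-UAS reporter units), mRNA quantified by RT-PCR with fluorescent labeling and capillary electrophoresis. Gain-of-signal fitting against DMSO baseline.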

[5] = target: Transcriptional activator Myb (Homo sapiens) (UniProt P10242); assay: ATG_Myb_CIS: Attagene CIS-FACTORIAL HepG2 Assay for human Myeloblastosis (Myb) Proto-Oncogene Transcription Factor (AID 2282986); settings: HepG2 Attagene CIS-FACTORIAL Myb reporter transcription; actives raise or lower the signal
Summary of the method: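 After 24 h of compound dosing, total RNA from transfected HepG2 cells is reverse-transcribed and the reporter sequences amplified, labeled and separated by capillary electrophoresis. Values come from bidirectional fitting against DMSO.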

[6] = target: Nuclear respiratory factor 1 (Homo sapiens) (UniProt Q16656); assay: ATG_NRF1_CIS: Attagene CIS-FACTORIAL HepG2 Assay for human Nuclear Respiratory Factor 1 (NRF1) Orphan Gene (AID 2282987); settings: HepG2 NRF1 cis-element reporter, Attagene multiplex; actives raise or lower the signal
Summary of the method: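 Measured: fluorescent reporter-specific RT-PCR products from transfected HepG2 cells, separated by capillary electrophoresis. Exposure lasted 24 h. Analysis used bidirectional curve fitting with DMSO as negative control.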

[7] = ATG_NFI_CIS: Attagene CIS-FACTORIAL HepG2 Assay for human Nuclear Factor I (NFI) (AID 2282989); settings: HepG2 cis-regulatory reporter, NFI response element transcription; actives raise or lower the signal
Summary of the method: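 Multiplexed cis-reporter system in human HepG2 cells reports native TF activity as reporter mRNA induction 24 h post-dose. Fragments labelled with 6-FAM, HpaI-digested and resolved by capillary electrophoresis; activity fitted both directions versus DMSO.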

[8] = target: Myc proto-oncogene protein (Homo sapiens) (UniProt P01106); assay: ATG_Myc_CIS: Attagene CIS-FACTORIAL HepG2 Assay for human Myelocytomatosis (Myc) Proto-Oncogene Transcription Factor (AID 2282990); settings: HepG2, Attagene cis-reporter transcription factor activity; actives raise or lower the signal
Summary of the method: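 Fluorescence intensity of reporter-specific cDNA fragments, separated by capillary electrophoresis, gives the signal. Transfected HepG2 cells carrying cis-promoter reporter constructs are incubated with compound for 24 h; DMSO serves as baseline.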

[9] = ATG_NRF2_ARE_CIS: Attagene CIS-FACTORIAL HepG2 Assay for human Nuclear Factor Erythroid 2 Related Factor 2 (NFR2) response to Antioxidant Response Elements (ARE) (AID 2282992); settings: HepG2 Attagene ARE/NRF2 reporter, transcription factor activity; actives raise or lower the signal
Summary of the method: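 Endogenous transcription factor activity in human liver HepG2 cells is tracked via a cis-element-driven reporter within a multiplexed set. mRNA induction is read by RT-PCR and capillary electrophoresis after 24 h, with DMSO as baseline.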

[10] = ATG_Oct_MLP_CIS: Attagene CIS-FACTORIAL HepG2 Assay for human Octamer-Binding Transcription Factor (Oct) (AID 2282993); settings: HepG2 Attagene cis-factorial Oct reporter, mRNA; actives raise or lower the signal
Summary of the method: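 After 24 h compound exposure, transfected HepG2 cells were lysed for total RNA; reporter-specific cDNA was PCR-amplified, fluorescently labelled and sized by capillary electrophoresis. Bidirectional curve fitting used DMSO as baseline.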

[11] = target: Bile acid receptor (Homo sapiens) (UniProt Q96RI1); assay: ATG_FXR_TRANS: Attagene TRANS-FACTORIAL HepG2 Assay for Farnesoid X Receptor (FXR) (AID 2282979; active = hit-call score of the fitted dose curve at least 0.9, where 1 is the maximum;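 note: hits raise reporter mRNA above DMSO so AC50 marks FXR activation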); settings: HepG2 Attagene TRANS FXR-GAL4 reporter transcription
Summary of the method: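 Reporter transcripts from transfected HepG2 cells were measured 24 h after dosing, using RT-PCR with capillary electrophoresis of 6-FAM-labelled fragments. The read-out reflects activity of exogenous FXR-Gal4 chimera on GAL4-UAS units, with induction relative to DMSO.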

[12] = ATG_M_32_TRANS: Attagene TRANS-FACTORIAL HepG2 Assay for M32 Transcription Factor (Internal Marker) (AID 2282984; active = hit-call score of the fitted dose curve at least 0.9, where 1 is the maximum;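 note: transcript level of a background control reporter unit measured by RT-PCR and capillary electrophoresis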); settings: HepG2 Attagene TRANS M32 internal marker reporter
Summary of the method: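 Read-out: fluorescent reporter cDNA fragments resolved by capillary electrophoresis after RT-PCR of total RNA. Transfected HepG2 cells were exposed to chemical for 24 h. Activity scored in the positive direction relative to DMSO.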

[13] = target: Cellular tumor antigen p53 (Homo sapiens) (UniProt P04637); assay: ATG_p53_CIS: Attagene CIS-FACTORIAL HepG2 Assay for human p53 Transcription Factor (AID 2282994); settings: HepG2 p53 cis-element reporter, Attagene mRNA; actives raise or lower the signal
Summary of the method: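 Steps: transfect HepG2 with multiplexed cis reporter constructs; dose chemicals 24 h; extract RNA, reverse-transcribe, PCR-amplify reporter sequences; FAM-label, HpaI-digest, resolve fragments by CE. Activity fitted both directions relative to DMSO.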

[14] = ATG_NF_kB_CIS: Attagene CIS-FACTORIAL HepG2 Assay for human Nuclear Factor Kappa B (NF-kB) (AID 2282991); settings: HepG2 Attagene cis-factorial NF-kB reporter mRNA; actives raise or lower the signal
Summary of the method: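 Fluorescence of labelled RT-PCR products separated by capillary electrophoresis gives reporter mRNA levels from transfected HepG2 cells exposed 24 h; values are fitted in both directions relative to DMSO.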

[15] = BSK_3C_TissueFactor: BioMAP Diversity Plus: 3C Assay for Tissue Factor Biomarker Activity (AID 2282997); settings: BioMAP 3C HUVEC, tissue factor biomarker readout; actives raise or lower the signal
Summary of the method: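 Tissue factor on primary human umbilical vein endothelium was read by ELISA 24 h after dosing, gain or loss relative to DMSO. Cytotoxicity ran alongside via SRB (0.1%, TCA-fixed, 560 nm).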

[16] = BSK_3C_uPAR: BioMAP Diversity Plus: 3C Assay for Urokinase-type plasminogen activator receptor (uPAR) Biomarker Activity (AID 2282998); settings: BioMAP 3C HUVEC, uPAR biomarker ELISA; actives raise or lower the signal
Summary of the method: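 Values derive from bidirectional curve fitting relative to DMSO, which served as baseline of activity. uPAR was measured by ELISA in human umbilical vein endothelial primary cultures 24 h after compound addition.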

[17] = BSK_3C_VCAM1: BioMAP Diversity Plus: 3C Assay for Vascular cell adhesion molecule 1 (VCAM1) Biomarker Activity (AID 2282999); settings: BioMAP 3C HUVEC, VCAM1 ELISA, cytokine-stimulated; actives raise or lower the signal
Summary of the method: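 HUVEC primary cells, 24 h compound exposure; VCAM-1 by ELISA; gain/loss of signal fitted bidirectionally vs DMSO baseline.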

[18] = BSK_4H_Eotaxin3: BioMAP Diversity Plus: 4H Assay for Eotaxin 3 Biomarker Activity (AID 2283000); settings: primary human endothelial cells (HUVEC); actives raise or lower the signal;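 note: CCL26 protein level quantified by ELISA in parallel with SRB cytotoxicity check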
Summary of the method: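 Human umbilical vein endothelial cells (BSK_4H system) dosed with test chemical; Eotaxin-3 (CCL26) measured by ELISA 24 h after dosing. Bidirectional curve fitting relative to DMSO negative control as baseline.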

[19] = target: Nuclear receptor subfamily 4 group A member 2 (Homo sapiens) (UniProt P43354); assay: ATG_NURR1_TRANS: Attagene TRANS-FACTORIAL HepG2 Assay for human Nuclear Receptor Related Protein 1 (NURR1) (AID 2282985; active = hit-call score of the fitted dose curve at least 0.9, where 1 is the maximum); settings: HepG2 Attagene TRANS reporter, mRNA readout
Summary of the method: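 Read-out: reporter mRNA induction by RT-PCR plus capillary electrophoresis with fluorescence detection, after 24 h dosing of transfected HepG2 cells. Exogenous NR-Gal4 chimera activity drives GAL4-UAS reporter; activity fitted upward versus DMSO.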

Measured: AC50

Nuclear receptor subfamily 4 group A member 2 (Homo sapiens), sequence (P43354 whole entry, looked up, the tested form may be a part): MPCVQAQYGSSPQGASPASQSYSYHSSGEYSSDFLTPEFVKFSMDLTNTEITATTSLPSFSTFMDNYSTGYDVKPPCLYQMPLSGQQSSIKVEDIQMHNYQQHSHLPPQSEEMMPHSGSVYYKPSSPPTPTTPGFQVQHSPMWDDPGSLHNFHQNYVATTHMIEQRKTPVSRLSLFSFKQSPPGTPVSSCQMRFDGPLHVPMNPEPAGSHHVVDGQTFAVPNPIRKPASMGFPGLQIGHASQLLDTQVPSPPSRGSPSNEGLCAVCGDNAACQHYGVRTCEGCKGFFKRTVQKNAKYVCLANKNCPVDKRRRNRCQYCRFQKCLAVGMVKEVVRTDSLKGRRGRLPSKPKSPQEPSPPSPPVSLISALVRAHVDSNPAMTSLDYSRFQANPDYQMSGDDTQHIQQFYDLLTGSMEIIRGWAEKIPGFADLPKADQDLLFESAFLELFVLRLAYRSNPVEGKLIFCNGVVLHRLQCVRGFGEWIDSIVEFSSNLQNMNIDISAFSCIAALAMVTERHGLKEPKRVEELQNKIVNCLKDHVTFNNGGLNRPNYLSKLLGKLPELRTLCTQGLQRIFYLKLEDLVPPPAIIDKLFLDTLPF
Oxysterols receptor LXR-alpha (Homo sapiens), sequence (Q13133 whole entry, looked up, the tested form may be a part): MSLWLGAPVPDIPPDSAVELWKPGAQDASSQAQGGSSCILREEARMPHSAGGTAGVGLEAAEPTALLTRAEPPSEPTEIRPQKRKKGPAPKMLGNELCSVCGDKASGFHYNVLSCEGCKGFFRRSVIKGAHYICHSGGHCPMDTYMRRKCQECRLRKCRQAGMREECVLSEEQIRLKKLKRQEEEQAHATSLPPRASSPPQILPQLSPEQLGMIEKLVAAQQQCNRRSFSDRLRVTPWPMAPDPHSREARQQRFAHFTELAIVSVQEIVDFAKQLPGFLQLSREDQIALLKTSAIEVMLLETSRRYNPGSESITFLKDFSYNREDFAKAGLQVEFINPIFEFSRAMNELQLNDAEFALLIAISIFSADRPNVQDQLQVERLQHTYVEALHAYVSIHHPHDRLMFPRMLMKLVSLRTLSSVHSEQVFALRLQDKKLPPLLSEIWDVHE
Transcriptional activator Myb (Homo sapiens), sequence (P10242 whole entry, looked up): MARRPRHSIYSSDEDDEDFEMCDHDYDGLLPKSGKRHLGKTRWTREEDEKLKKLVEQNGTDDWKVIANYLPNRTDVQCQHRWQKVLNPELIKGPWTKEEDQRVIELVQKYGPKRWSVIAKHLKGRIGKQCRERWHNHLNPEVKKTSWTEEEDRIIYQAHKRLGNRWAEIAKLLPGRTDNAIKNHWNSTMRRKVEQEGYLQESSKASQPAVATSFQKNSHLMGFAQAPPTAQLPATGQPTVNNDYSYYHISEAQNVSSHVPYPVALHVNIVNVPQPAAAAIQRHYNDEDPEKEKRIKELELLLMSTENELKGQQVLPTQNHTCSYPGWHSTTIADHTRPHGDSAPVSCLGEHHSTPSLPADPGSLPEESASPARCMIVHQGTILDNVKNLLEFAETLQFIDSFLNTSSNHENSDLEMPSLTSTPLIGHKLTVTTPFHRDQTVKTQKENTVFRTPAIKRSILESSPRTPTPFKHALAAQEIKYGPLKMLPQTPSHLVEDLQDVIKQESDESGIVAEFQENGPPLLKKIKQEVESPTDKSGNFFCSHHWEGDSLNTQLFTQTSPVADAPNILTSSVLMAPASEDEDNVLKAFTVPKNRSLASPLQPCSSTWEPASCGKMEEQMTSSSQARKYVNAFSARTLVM
Myc proto-oncogene protein (Homo sapiens), sequence (P01106 whole entry, looked up, the tested form may be a part): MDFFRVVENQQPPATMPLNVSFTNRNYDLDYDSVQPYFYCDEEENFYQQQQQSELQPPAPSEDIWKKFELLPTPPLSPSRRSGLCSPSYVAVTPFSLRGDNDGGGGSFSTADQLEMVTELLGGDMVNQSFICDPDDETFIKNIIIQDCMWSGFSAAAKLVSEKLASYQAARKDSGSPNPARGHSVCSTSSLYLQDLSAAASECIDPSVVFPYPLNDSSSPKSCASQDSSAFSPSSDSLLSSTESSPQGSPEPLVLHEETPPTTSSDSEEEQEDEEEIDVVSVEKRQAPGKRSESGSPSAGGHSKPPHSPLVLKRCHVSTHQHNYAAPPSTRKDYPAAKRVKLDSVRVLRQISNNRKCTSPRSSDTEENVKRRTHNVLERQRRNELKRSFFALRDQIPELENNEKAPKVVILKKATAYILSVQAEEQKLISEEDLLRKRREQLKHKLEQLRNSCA
Cellular tumor antigen p53 (Homo sapiens), sequence (P04637 whole entry, looked up, the tested form may be a part): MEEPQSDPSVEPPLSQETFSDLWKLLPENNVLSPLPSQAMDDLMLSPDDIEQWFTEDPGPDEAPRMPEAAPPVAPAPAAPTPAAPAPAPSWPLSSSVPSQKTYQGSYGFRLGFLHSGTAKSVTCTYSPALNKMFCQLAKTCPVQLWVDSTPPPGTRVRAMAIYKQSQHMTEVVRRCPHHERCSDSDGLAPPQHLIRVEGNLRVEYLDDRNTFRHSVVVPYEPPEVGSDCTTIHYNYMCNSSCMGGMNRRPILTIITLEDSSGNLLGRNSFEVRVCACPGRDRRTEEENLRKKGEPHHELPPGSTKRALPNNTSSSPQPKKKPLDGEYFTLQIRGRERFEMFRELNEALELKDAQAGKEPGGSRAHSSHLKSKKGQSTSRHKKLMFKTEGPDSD
Nuclear respiratory factor 1 (Homo sapiens), sequence (Q16656 whole entry, looked up): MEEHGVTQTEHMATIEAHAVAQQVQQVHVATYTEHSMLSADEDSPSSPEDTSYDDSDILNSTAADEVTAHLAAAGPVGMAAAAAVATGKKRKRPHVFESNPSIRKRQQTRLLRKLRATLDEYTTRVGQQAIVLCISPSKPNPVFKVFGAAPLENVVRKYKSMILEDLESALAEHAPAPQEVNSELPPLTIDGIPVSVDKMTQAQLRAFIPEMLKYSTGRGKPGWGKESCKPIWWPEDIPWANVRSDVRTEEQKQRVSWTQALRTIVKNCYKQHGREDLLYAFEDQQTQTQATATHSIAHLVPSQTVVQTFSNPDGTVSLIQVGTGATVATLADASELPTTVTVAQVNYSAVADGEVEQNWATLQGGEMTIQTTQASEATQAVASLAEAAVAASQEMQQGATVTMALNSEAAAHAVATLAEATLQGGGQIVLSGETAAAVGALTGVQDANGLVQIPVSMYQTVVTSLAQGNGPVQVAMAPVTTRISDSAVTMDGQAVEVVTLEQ
Oxysterols receptor LXR-beta (Homo sapiens), sequence (P55055 whole entry, looked up, the tested form may be a part): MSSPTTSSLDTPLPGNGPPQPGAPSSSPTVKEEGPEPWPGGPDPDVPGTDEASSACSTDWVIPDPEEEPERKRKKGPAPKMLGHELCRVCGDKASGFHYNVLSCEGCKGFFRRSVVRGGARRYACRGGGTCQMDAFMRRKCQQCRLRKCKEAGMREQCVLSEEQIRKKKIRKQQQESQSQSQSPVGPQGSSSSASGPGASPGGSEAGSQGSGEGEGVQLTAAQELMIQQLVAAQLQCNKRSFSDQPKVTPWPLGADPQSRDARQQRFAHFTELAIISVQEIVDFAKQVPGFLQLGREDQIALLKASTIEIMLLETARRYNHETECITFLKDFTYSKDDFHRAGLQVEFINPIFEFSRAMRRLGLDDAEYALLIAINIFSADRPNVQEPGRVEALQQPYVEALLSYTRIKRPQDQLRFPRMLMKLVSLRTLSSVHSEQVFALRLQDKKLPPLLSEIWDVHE
Hepatocyte nuclear factor 4-alpha (Homo sapiens), sequence (P41235 whole entry, looked up): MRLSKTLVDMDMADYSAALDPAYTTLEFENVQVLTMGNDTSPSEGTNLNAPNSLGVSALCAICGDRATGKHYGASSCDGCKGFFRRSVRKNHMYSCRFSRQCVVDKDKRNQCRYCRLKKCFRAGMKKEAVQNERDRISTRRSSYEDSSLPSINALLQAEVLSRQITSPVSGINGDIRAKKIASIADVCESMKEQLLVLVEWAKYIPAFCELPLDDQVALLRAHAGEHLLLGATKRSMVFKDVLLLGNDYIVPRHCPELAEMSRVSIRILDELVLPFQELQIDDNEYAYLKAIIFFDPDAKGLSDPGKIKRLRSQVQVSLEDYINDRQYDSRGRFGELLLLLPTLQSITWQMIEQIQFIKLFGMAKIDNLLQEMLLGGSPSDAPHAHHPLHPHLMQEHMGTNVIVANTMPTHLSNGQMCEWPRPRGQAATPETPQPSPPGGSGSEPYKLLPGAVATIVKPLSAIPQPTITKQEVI
Bile acid receptor (Homo sapiens), sequence (Q96RI1 whole entry, looked up, the tested form may be a part): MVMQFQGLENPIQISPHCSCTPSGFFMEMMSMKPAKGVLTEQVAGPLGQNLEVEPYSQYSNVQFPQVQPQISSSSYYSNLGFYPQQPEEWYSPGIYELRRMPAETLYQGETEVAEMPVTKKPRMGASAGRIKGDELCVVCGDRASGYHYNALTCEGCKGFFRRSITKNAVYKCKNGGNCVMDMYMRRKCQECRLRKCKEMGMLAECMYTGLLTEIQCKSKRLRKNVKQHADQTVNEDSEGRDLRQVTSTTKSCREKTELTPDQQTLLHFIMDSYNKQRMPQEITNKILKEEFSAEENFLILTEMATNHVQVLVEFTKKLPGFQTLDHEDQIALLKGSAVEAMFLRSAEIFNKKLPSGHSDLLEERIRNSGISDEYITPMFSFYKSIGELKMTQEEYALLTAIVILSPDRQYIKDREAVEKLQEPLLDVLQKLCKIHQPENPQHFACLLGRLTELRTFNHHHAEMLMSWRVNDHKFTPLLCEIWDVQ

CCCOCC(C)O (stereo unspecified)
inactive: [1] | [2] | [3] | [4] | [5] | [6] | [7] | [8] | [9] | [10]

CCN(CC)c1ccc2c(-c3ccccc3C(=O)O)c3ccc(=[N+](CC)CC)cc-3oc2c1
active: [9] 36.7 µM
inactive: [11] | [12] | [5] | [6] | [7] | [8] | [10] | [13]

Cc1ccc(Nc2ccc(O)c3c2C(=O)c2ccccc2C3=O)cc1
inactive: [11] | [1] | [2] | [12] | [6] | [7] | [8] | [14] | [10] | [13] | [16] | [17] | [18]
active: [9] 5.13 µM | [15] 1.13 µM

O=C1NC(=O)c2ccccc21
inactive: [11] | [4] | [5] | [6] | [8] | [14] | [9] | [10]

O=C(OCc1ccccc1)C(=O)OCc1ccccc1
inactive: [1] | [2] | [3] | [4] | [12] | [5] | [6] | [7] | [8] | [14] | [9] | [10] | [13]

OC1C(O)C(O)C(O)C(O)C1O (stereo unspecified)
inactive: [1] | [2] | [3] | [4] | [12] | [19] | [5] | [6] | [7] | [8] | [14] | [9] | [10]

Cc1ccc(C(=O)O)o1
inactive: [1] | [2] | [3] | [4] | [19] | [5] | [6] | [7] | [8] | [14] | [9] | [10]

CCCC/C=C\CCCCCCCCCC=O
inactive: [11] | [12] | [5] | [6] | [8] | [14] | [9] | [10] | [13]

Nc1cc(Cl)c(O)c(Cl)c1
active: [3] 100 µM | [8] 100 µM | [14] 46.8 µM | [9] 26.5 µM | [10] 100 µM | [13] 144 µM
inactive: [1] | [2] | [12] | [5] | [6] | [7]

CC(C)C(C)(C)C(C)(C)C(C)(C)S
inactive: [1] | [2] | [3] | [4] | [19] | [5] | [6] | [7] | [8] | [14] | [9] | [10] | [13]

O=C(O)COCCN1CCN(C(c2ccccc2)c2ccc(Cl)cc2)CC1 (stereo unspecified)
inactive: [11] | [4] | [12] | [8] | [10] | [13]

C=CC(=O)NCOCC(C)C
active: [9] 54.6 µM
inactive: [11] | [3] | [4] | [12] | [5] | [6] | [8] | [14] | [10] | [13]
